# An excerpt weighted towards active compounds, which were near 9.2% of everything screened.
# FLuc counter = firefly luciferase modulation, counter-screen for miR-21 project; P08659; purified FLuc, Km substrates, luminescence inhibition; Potency, µM (top dose mostly 57.5 µM), for the others: top-dose activity change, negative = inhibition, actives largely listed as inhibitors; actives 6.9% (n = 360,000); AID 588342;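 note: plate controls were vehicle for no effect and reference inhibitor for full effect; nearly all actives have a fitted effect of over 55% in size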
# Target sequence (P08659 whole entry, looked up): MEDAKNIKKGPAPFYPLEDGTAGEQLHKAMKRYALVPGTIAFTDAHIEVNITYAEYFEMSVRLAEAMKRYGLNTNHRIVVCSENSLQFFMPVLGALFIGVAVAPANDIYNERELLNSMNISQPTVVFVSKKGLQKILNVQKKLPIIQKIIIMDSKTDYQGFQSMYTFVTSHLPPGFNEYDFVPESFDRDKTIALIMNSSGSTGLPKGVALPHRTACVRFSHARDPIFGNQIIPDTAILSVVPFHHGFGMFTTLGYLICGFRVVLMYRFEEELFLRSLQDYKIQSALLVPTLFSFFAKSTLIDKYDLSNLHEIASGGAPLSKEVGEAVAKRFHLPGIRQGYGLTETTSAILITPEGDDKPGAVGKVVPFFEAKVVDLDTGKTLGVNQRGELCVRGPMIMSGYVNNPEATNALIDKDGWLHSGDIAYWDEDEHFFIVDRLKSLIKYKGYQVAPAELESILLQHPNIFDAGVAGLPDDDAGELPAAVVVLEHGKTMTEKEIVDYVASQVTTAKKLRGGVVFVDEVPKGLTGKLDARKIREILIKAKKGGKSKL
#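 Purified P. pyralis luciferase (10nM final) with 10uM D-luciferin and 10uM ATP (Km levels) in 50mM Tris acetate pH 7.5, 10mM Mg acetate, 0.01% Tween-20, 0.05% BSA; qHTS 6-point titration, ~60 µM downward; luminescence read.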
# ELG1 repair inh = inhibitors of ELG1-dependent DNA repair in HEK293T cells; HEK293T ELG1-luciferase reporter, luminescence, 16 h; DNA damage induced by 5-fluorouridine; actives 2.3% (n = 330,000); Potency, µM (doses to about 46.1 µM), for inactives: top-dose activity change, negative = inhibition, most hits filed as inhibitors; note: % is set by controls: 0 for no effect and ±100 for the full control effect; nearly all actives have a fitted effect of over 55% in size
#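 Luminescence from the luciferase reporter, measured 30 min after ONE-Glo reagent at room temperature, was the read-out. Beforehand, 2,000 cells per well were exposed for 16 hr at 37 °C to 5-fluorouridine together with compound or vehicle.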
# Rab9 prom act = Rab9 promoter activation | Huh7 Rab9 promoter-luciferase reporter, luminescence, 24 h | actives 2.8% (n = 320,000) | AID 485297 | Potency, µM (series often up to 9.22 µM), without a hit: at the highest dose activation, negative = inhibition, hits mostly activators; note: % of control where 0% means no effect; nearly all actives have a fitted effect of over 60% in size
#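 Huh7 cells stably carrying Rab9 promoter–luciferase reporter, plated 1500 cells/well, compound added after 2 h and incubated 24 h at 37 °C; luciferase luminescence then read after 10 min with detection reagent.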
# SMN2 splice enh = SMN2 splice variant enhancement; HEK293 SMN2-luciferase splicing reporter, luminescence, 30-36 h; Potency, µM (doses to about 46.1 µM), inactives show top-dose activity change, positive = activation, hits mostly activators; actives 2.8% (n = 210,000); note: % of control where 0% means no effect; nearly all actives have a fitted effect of over 55% in size
#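 qHTS luciferase splicing reporter: luminescence rises when SMN2 exon 7 is included in transfected HEK293 cells. Compound exposure lasted 30-36 h at 37C, with 4.5 mM final sodium butyrate as control, followed by a ONE-Glo read.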
# NPC1 prom act = activators of NPC1 promoter; Huh7 NPC1 promoter luciferase reporter, 24 h; Potency, µM (titrated, usually from 9.22 µM), for the others: top-dose activation, hits mostly activators; actives 2.4% (n = 320,000); note: % of control where 0% means no effect; nearly all actives have a fitted effect of over 60% in size
#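 Quantitative HTS used a cell-based reporter: Huh7 cells stably bearing the NPC1 promoter upstream of luciferase were treated with compounds for 24 h, and promoter activation was read as luminescence.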
# ELG1 genotoxic = genotoxicity induction in ELG1-luciferase HEK293T cells; HEK293T ELG1-luciferase reporter, luminescence, 16 h; Potency, µM (doses to about 46 µM), without a hit: top-dose activity change, positive = activation, usual class: activators; actives 1.3% (n = 330,000); note: % of control where 0% means no effect; nearly all actives have a fitted effect of over 60% in size
#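 Quantitative HTS format in 1536-well plates. HEK293T ELG1-luciferase reporter cells receive test compound and are incubated 16 hr at 37 °C, 5% CO2; ONE-Glo added, 30 min room temperature, then luminescence read.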
# Numbers without * were called inactive; ? = inconclusive; / = no result shown; [ ] = remark or other dose. Calls come from the whole dose curve; as a rule, active = well fitted curve in the direction sought with a large enough effect; inconclusive = small, poorly fitted or top-dose-only effect, or another doubt; inactive = no such curve, though single readings can be large; an effect the other way counts as inactive or inconclusive. Potency is the fitted concentration of half-maximal effect.
SMILES,FLuc counter,ELG1 repair inh,Rab9 prom act,SMN2 splice enh,NPC1 prom act,ELG1 genotoxic
CC1CCC2(CC1)NC(=O)N(CC(=O)Nc1ccc3c(c1)OCCCO3)C2=O (stereo unspecified),1.0%,22.8%,-5.5%,/,-0.2%,-1.6%
CC(C)(C)[C@@H]1C=C(C(=O)Nc2ccccc2)O[C@H](OCc2ccc(CO)cc2)C1,?,7.3µM*,5.5%,/,5.2%,-0.1%
N#C/C(=C\c1ccc(OCC(N)=O)cc1)c1ccccc1,3.79µM*,?,22.2%,23.2%,24.9%,?
CCc1cc(C(=O)Nc2ncccc2O)sc1C,1.35µM*,?,2.51µM*,/,1.12µM*,0.326µM*
CC(=O)c1ccc(S(=O)(=O)N2CCn3cccc3C2c2ccccc2F)cc1 (stereo unspecified),-4.5%,/,/,/,/,/
CC(Nc1c([N+](=O)[O-])c(=O)oc2ccccc12)c1ccccc1 (stereo unspecified),-2.5%,0.0%,4.5%,/,-1.5%,7.6%
O=C(Nc1ccsc1C(=O)NC1CCCCC1)c1ccc(F)cc1,-10.0%,-3.3%,-3.4%,-15.6%,-3.8%,9.6%
CC(=O)Nc1c(C)ccc2nsnc12,3.1%,?,-6.6%,10.1%,-1.8%,-0.9%
CC/C(=N\Nc1ccccc1[N+](=O)[O-])c1ccc(O)cc1,26.9µM*,-5.8%,0.1%,/,5.7%,10.0%
NCCO,/,/,/,-2.2%,/,/
COc1cc(NC(=O)c2cc(-c3ccccc3Cl)on2)cc(OC)c1OC,?,9.2µM*,-17.7%,/,-29.9%,-4.9%
O=C(O)COc1ccc(-c2nnn(Cc3ccccc3F)n2)cc1,19µM*,26.4%,-0.6%,7.3%,8.6%,6.9%
COc1cc(/C=C2/CCc3ccccc3C2=O)cc(OC)c1OC,?,?,-2.1%,-53.5%,0.7%,-6.3%
CC(=O)Oc1ccc(NC(=O)C2CCCCC2)c(C(=O)O)c1,-14.7%,12.0%,-4.7%,-2.0%,-2.4%,-3.3%
O=C(NC(=S)Nc1ccc(CN2CCOCC2)cc1)c1ccc2c(c1)OCCO2,16.9µM*,?,22.8%,/,?,-4.7%
N/C(=N\OC(=O)COc1ccc(Cl)cc1Cl)c1ccncc1,3.01µM*,?,0.631µM*,/,2.82µM*,?
O=C(COc1ccc(C(=O)c2ccccc2)cc1)NCC1CCCCC1,1.2%,-14.0%,1.0%,-30.3%,-0.7%,-0.2%
CCN(CC(=O)Nc1ccc(NC(C)=O)cc1)C(=O)c1n[nH]c(=O)c2ccccc12,?,-12.2%,-4.6%,12.0%,0.5%,0.8%
COc1ccc(N2CCN(C(=O)CCCCCn3c(=S)[nH]c4cc5c(cc4c3=O)OCO5)CC2)cc1,0.3%,12.7%,-10.7%,/,20.6%,0.2%
CCOC(=O)c1cccc(NC(=O)c2cc3c(=O)n(Cc4cccnc4)ccc3nc2C)c1,-1.8%,/,/,/,/,/
Cc1ccc(C)c(COc2coc(CN3CCN(C(=O)c4ccco4)CC3)cc2=O)c1,3.0%,-0.9%,-5.1%,/,3.6%,-3.7%
CC1CCCC(C)N1C(=O)COC(=O)c1cc(=O)[nH]c2ccccc12 (stereo unspecified),/,6.5%,/,/,/,0.1%
COc1cc(C(=O)N/N=C/c2ccccn2)cc(OC)c1OC,2.8%,?,-4.0%,-15.8%,-21.6%,-3.3%
N#CCCn1nc(-c2ccc([N+](=O)[O-])cc2)cc1Nc1ccccc1NC(=O)C(F)(F)F,1.0%,18.4µM*,-1.4%,-18.1%,-1.4%,-8.7%
COc1ccc(CNC(=O)/C=C/c2cc([N+](=O)[O-])ccc2OC(F)F)cc1OC,2.0%,20.6µM*,1.4%,-14.1%,-2.4%,-1.1%
C/C(=N\NC(=O)c1n[nH]c2c1CCC2)c1ccco1,2.69µM*,?,0.501µM*,/,?,?
Cc1ccc(C(=O)N(C)c2nnc(-c3ccncc3)s2)cc1,16.9µM*,?,?,29.8%,?,13.2%
CCCC(=O)Nc1cc2nn(-c3ccc(OC)cc3)nc2cc1C,?,/,/,21.8%,/,/

# Screens from PubChem BioAssay.
